Shown are actives, neighbours in structure and some others; about 7.8% of the full set was active somewhere.
HCV inh: qHTS Assay for Inhibitors of Hepatitis C Virus (HCV). Potency, µM (doses to about 41.8 µM), inactives show at the highest dose activity change, negative = inhibition, actives largely listed as inhibitors. Huh7.5.1 HCVcc-Cre infection, luciferase reporter, 44 h. AID 651820, 2012. hit rate 3.4% among 340,000; active means well fitted inhibition curve with a large enough effect; inconclusive means small, poorly fitted or top-dose-only effect, or another doubt; inactive means no such curve, though single readings can be large or run the other way; further: potency means the concentration at half of the fitted maximal effect
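Cells seeded at 1,000/well and cultured 4 h, then compounds added followed by HCVcc-Cre virus (~0.5 moi). After 44 h further culture, luciferase substrate was added, plates held 15 min at room temperature, and luminescence read for 15 sec.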
Vaccinia mCherry: qHTS for Stage-Specific Inhibitors of Vaccinia Orthopoxvirus: mCherry Reporter Primary qHTS. AID 720579, 2013. hit rate 0.63% among 310,000. Vaccinia virus mCherry reporter infection, fluorescence. Potency, µM (series often up to 36.5 µM), for the others: top-dose activity change, negative = inhibition, actives largely listed as inhibitors; calls by dose curve; tested in A549 cells; further: potency means the concentration at half of the fitted maximal effect; nearly all actives have a fitted effect of over 35% in size
VACV Venus inh: qHTS for Stage-Specific Inhibitors of Vaccinia Orthopoxvirus: Venus Reporter Primary qHTS. AID 720580, 2013. Vaccinia virus Venus reporter expression, fluorescence. Potency, µM (highest dose often 36.5 µM), without a hit: at the top dose activity change, negative = inhibition, most hits filed as inhibitors. hit rate 0.46% among 330,000; calls by dose curve; tested in A549 cells; further: potency means the concentration at half of the fitted maximal effect; nearly all actives have a fitted effect of over 30% in size
MARV entry inh: qHTS for inhibitors of binding or entry into cells for Marburg Virus. Marburg virus pseudotyped entry inhibition, cell reporter. Potency, µM (doses to about 37.8 µM), for inactives: top-dose activity change, negative = inhibition, actives largely listed as inhibitors. hit rate 1.8% among 300,000; calls by dose curve; tested in HEK293 cells; further: potency means the concentration at half of the fitted maximal effect
Lassa entry inh: qHTS for Inhibitors of binding or entry into cells for Lassa Virus; Lassa virus pseudotype entry inhibition, cell reporter; Potency, µM (top dose mostly 37.9 µM), for the others: at the top dose activity change, negative = inhibition, most hits filed as inhibitors; hit rate 1.2% among 300,000; calls by dose curve; tested in HEK293 cells; further: potency means the concentration at half of the fitted maximal effect; nearly all actives have a fitted effect of over 50% in size
HCMV antiviral: qHTS Assay for inhibitors of the human cytomegalovirus (HCMV); HFF cells, HCMV-luciferase reporter, 72 h; stronger effect = lower value; activity change, negative = inhibition, % at 57.5 µM; hit rate 4.5% among 410,000; in the data active means activity change below about -60%; inconclusive means no clear call, values can overlap the other calls; inactive means above about -39%
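Two-dose cell screen: HFF monolayers treated with compounds and infected with luciferase-expressing HCMV at 1 PFU/cell, 72 h at 37C, then lysed for luciferase measurement.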
Numbers without * were called inactive; ! = not active in a repeat; [ ] = dose if it differs, or a comment. On the % scale 0 is the no-effect control and ±100 the full control effect.

What do the screens show for `COc1ccc(OC)c(S(=O)(=O)N2CCC(C(=O)Nc3ccccc3)CC2)c1`?
HCV inh: -25%; Vaccinia mCherry: -18%; VACV Venus inh: -21%; MARV entry inh: inconclusive; Lassa entry inh: -1%[46.1 µM]; HCMV antiviral: -4

How did CCOC(=O)c1ccccc1NC(=O)C(=O)Nc1ccc2nc3n(c(=O)c2c1)CCCCC3 do in these assays?
Vaccinia mCherry: -9%; VACV Venus inh: -20%; MARV entry inh: 7%[46.1 µM]; Lassa entry inh: 8%[46.1 µM]; HCMV antiviral: -20

Results for OC(CN1CC=C(/C=C/c2ccc(Br)cc2)CC1)c1ccccc1 (stereo not drawn) ?
HCV inh: inconclusive; Vaccinia mCherry: inconclusive; VACV Venus inh: -13%; MARV entry inh: 11µM*; Lassa entry inh: -33%[46.1 µM]; HCMV antiviral: 10

Results for CCc1ccc(-c2cc(C)no2)cc1S(=O)(=O)N1CCN(c2ccc(F)cc2)CC1 ?
HCV inh: 5µM*; HCMV antiviral: inconclusive

Results for CCc1ccccc1N1CC(C(=O)Nc2cc(S(=O)(=O)N3CCCC3)ccc2Cl)CC1=O (stereo not drawn) ?
HCV inh: 11µM*; Vaccinia mCherry: -2%; VACV Venus inh: -3%; MARV entry inh: -15%; Lassa entry inh: inconclusive; HCMV antiviral: 5

What do the screens show for `CC(=O)Nc1cccc(OCCCNC(=O)c2ccc(C(C)(C)C)cc2)c1`?
HCV inh: 10µM*; HCMV antiviral: 32

Results for COCCNC(=O)C(=O)NCC(c1cccnc1)N1CCN(c2ccccc2OC)CC1 (stereo not drawn) ?
Vaccinia mCherry: -8%; VACV Venus inh: -5%; Lassa entry inh: inconclusive; HCMV antiviral: -7

What do the screens show for `C[C@@H]1COC(=O)[C@H](NC(=O)OCC2c3ccccc3-c3ccccc32)C/C=C\C[C@@H](CC(=O)N(CCO)Cc2ccccc2)C(=O)N1`?
HCV inh: -22%; Vaccinia mCherry: -7%; VACV Venus inh: -10%

Results for Cn1nnnc1Sc1ncnc2scc(-c3ccsc3)c12 ?
HCMV antiviral: -97*

What do the screens show for `Cc1ccc(C(=O)NC(=S)Nc2cccnc2Cl)cc1`?
HCV inh: -23%; Vaccinia mCherry: -2%; VACV Venus inh: -15%; MARV entry inh: inconclusive; Lassa entry inh: inconclusive; HCMV antiviral: 96

Results for CCSc1nccc(-c2nn(-c3ccc(C)cc3)ccc2=O)n1 ?
HCV inh: inconclusive; Vaccinia mCherry: inconclusive; VACV Venus inh: -28%; MARV entry inh: inconclusive; Lassa entry inh: inconclusive; HCMV antiviral: -5

What do the screens show for `CCOCOCc1cc(OC(C)C)ccc1N1C(=O)C[C@@H](C(=O)OC)[C@H]1c1ccc(OC(C)C)c(OC)c1`?
HCMV antiviral: -6

Results for Cc1ccc(N(C[C@@H](O)CN(C)C)S(=O)(=O)c2ccccc2)cc1 ?
MARV entry inh: 1%

What do the screens show for `Cc1cc2c(cc1C)CSC(c1ccc(O)cc1)SC2`?
HCV inh: 1%; Vaccinia mCherry: -22%; VACV Venus inh: -8%; MARV entry inh: -1%; Lassa entry inh: inconclusive; HCMV antiviral: -15

What do the screens show for `Cc1cc(NCCCn2ccnc2)n2ncc(-c3ccccc3)c2n1`?
HCV inh: -22%; VACV Venus inh: inconclusive; MARV entry inh: inconclusive; Lassa entry inh: 4.5µM*

What do the screens show for `CCOC(=O)CSc1cccc2cccnc12`?
HCV inh: 6.3µM*; VACV Venus inh: inconclusive; MARV entry inh: inconclusive; Lassa entry inh: 8%; HCMV antiviral: -87*

Results for CCOC(=O)C1CCCN(c2c(C(=O)c3ccccc3)cnc3ccc(F)cc23)C1 (stereo not drawn) ?
Vaccinia mCherry: -9%; VACV Venus inh: 4%; MARV entry inh: inconclusive; HCMV antiviral: -20

What do the screens show for `OC(CN1C2=NCCCN2c2ccccc21)c1ccc(Cl)cc1` (stereo not drawn)?
HCV inh: inconclusive; Vaccinia mCherry: inactive; VACV Venus inh: -2%; HCMV antiviral: -69*

How did CCOc1ccccc1CNC(=O)CCc1cn(C)c2ccccc12 do in these assays?
HCV inh: inconclusive; Vaccinia mCherry: -6%; VACV Venus inh: -4%; MARV entry inh: 6.3µM*; Lassa entry inh: -11%[46.1 µM]; HCMV antiviral: 5

Results for Cc1ccc(CSCc2nc3ccccc3[nH]2)cc1 ?
HCV inh: inconclusive; Vaccinia mCherry: -16%; VACV Venus inh: -20%; MARV entry inh: inconclusive; Lassa entry inh: inconclusive; HCMV antiviral: inconclusive

How did Cc1ccccc1C1(CC(=O)N2CC3(C)CC2CC(C)(C)C3)CC(=O)N(Cc2cccnc2)C1=O (stereo not drawn) do in these assays?
Vaccinia mCherry: -15%; VACV Venus inh: -11%

Results for CCCOc1ccccc1C1CC(=O)Nc2cc3c(cc21)OCCO3 (stereo not drawn) ?
HCV inh: 2.5µM*; Vaccinia mCherry: inconclusive; VACV Venus inh: inconclusive; MARV entry inh: 2.8µM*; Lassa entry inh: inconclusive

Results for Cc1cc(C)c2sc(N(CCN(C)C)C(=O)c3ccc4ccccc4c3)nc2c1 ?
HCV inh: inconclusive; HCMV antiviral: active

Results for CCCc1nc2ccccc2c(C(=O)OCC(=O)Nc2cccc(S(=O)(=O)N3CCOCC3)c2)c1CC ?
HCV inh: 8.9µM*; MARV entry inh: inconclusive; Lassa entry inh: 18µM*; HCMV antiviral: 0

Results for NCCCCCCNS(=O)(=O)c1cccc2ccccc12 ?
Vaccinia mCherry: 26%; VACV Venus inh: -8%

Results for CCc1nn(CCCC(=O)NCc2cc(Br)ccc2OC)c(=O)c2cc3occc3n12 ?
HCV inh: 10µM*; Vaccinia mCherry: 1%; VACV Venus inh: -1%; MARV entry inh: inconclusive; Lassa entry inh: -7%[46.1 µM]; HCMV antiviral: -37

Results for O=C(c1ccccc1)c1ccc(OCC(O)CNC2CCCc3ccccc32)cc1 (stereo not drawn) ?
HCV inh: inconclusive; Vaccinia mCherry: -9%; VACV Venus inh: -19%; MARV entry inh: inconclusive; Lassa entry inh: -14%; HCMV antiviral: -2

Source: PubChem BioAssay (National Center for Advancing Translational Sciences (NCATS))
